ADAM17 inh – inhibits human ADAM17; hit rate 0.83% among 370,000; inhibition, % at 6.95 µM; P78536; recombinant ADAM17, EDANS/DABCYL FRET peptide cleavage;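 active = inhibition above the mean of compounds lying between control limits plus 3 SD, set per campaign, cut at about 8.5% in these data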;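 also: 0% = DMSO-only wells as the low control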
KLK7 zymogen act – activates the human kallikrein-7 zymogen. activation, % at 7 µM. purified proKLK7, EDANS-DABCYL substrate fluorescence; 100% is mature enzyme control, 0% vehicle. P49862. AID 652039. hit rate 0.9% among 370,000;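 active = activation above the mean of all tested compounds plus 3 SD, computed per campaign excluding outliers beyond control limits, cut at about 13% in these data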
ADAM10 inh – ADAM10 inhibition, QFRET primary screen. AID 720582. O14672. inhibition, % at 7 µM. recombinant ADAM10, EDANS/DABCYL FRET peptide cleavage, 3 h. hit rate 0.62% among 370,000;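 active = inhibition above a per-campaign cutoff equal to the mean of compounds falling between control-based bounds plus 3 SD, cut at about 20% in these data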;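 also: 0% = DMSO wells while the 100% control is not disclosed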
Target sequence (O14672 214-748 limits assumed): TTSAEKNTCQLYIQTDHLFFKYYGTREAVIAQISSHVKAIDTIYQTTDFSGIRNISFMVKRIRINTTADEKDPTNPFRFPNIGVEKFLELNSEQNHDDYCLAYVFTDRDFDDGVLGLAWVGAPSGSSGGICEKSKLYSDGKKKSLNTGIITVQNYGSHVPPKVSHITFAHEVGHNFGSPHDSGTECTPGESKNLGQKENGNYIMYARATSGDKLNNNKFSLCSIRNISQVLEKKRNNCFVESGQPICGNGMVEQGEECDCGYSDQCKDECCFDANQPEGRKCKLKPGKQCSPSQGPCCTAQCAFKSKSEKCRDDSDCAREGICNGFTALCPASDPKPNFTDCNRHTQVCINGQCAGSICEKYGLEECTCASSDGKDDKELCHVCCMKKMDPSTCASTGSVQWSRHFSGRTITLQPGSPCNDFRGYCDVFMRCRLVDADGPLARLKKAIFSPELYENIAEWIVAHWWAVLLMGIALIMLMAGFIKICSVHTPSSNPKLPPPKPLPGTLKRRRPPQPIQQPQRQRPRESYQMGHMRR
FGF22 binding – shifts melting point of recombinant human FGF22; hit rate 1.5% among 340,000; activity (Tm shift, normalised), % at 9.99 µM; recombinant FGF22 thermal shift, SYPRO orange fluorescence; percent of sucrose octasulfate shift, DMSO zero;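 active = mean Tm shift, scaled 0 neutral to 100 positive control, at about 1.3% or above, every replicate too, limit read from the data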
Ecoli rRNA inh – selective bacterial rRNA inhibition in E. coli; GFP signal change (wild-type ribosome), % (concentration not given with the values); hit rate 1.6% among 350,000; E. coli WT GFP vs humanized-ribosome RFP mutants, fluorescence, 24 h; hits give low values; DMSO median 0, no signal -100; AID 720706;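 active = significant combined selectivity score with lowered wild-type GFP, culture density cut under 30%, mutant RFP and density less affected; inactive = any of these conditions unmet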
Starred values were filed as active, the others as inactive. The list is not random: actives were taken first. Their share in the collection is about 3.8%.

What do the screens show for `CN(Cc1ccno1)Cc1cn(C)nc1-c1ccc(Oc2ccccc2)cc1`?
ADAM17 inh: 0; KLK7 zymogen act: 1; ADAM10 inh: -1; FGF22 binding: 0; Ecoli rRNA inh: -34*

What do the screens show for `CC1CCc2nc3ccccc3c(C(=O)OCC(=O)NC3CCS(=O)(=O)C3)c2C1` (stereo unspecified)?
ADAM17 inh: -8; KLK7 zymogen act: 0; ADAM10 inh: -14; FGF22 binding: 0; Ecoli rRNA inh: -29*

How did C[C@@H]1CCCCO[C@H](CN(C)Cc2ccc3c(c2)OCO3)[C@@H](C)CN([C@@H](C)CO)C(=O)c2cc(NC(=O)C3CCCCC3)ccc2O1 do in these assays?
FGF22 binding: 13*; Ecoli rRNA inh: 0

How did O=C(Nc1nc(=O)[nH]s1)c1ccccc1 do in these assays?
ADAM17 inh: -1; KLK7 zymogen act: 0; ADAM10 inh: -2; FGF22 binding: 1; Ecoli rRNA inh: -2

Results for COc1ccc2c3c(n(C)c2c1)[C@H](CO)N(C(=O)C1CCCC1)CC31CCN(C(=O)CN(C)C)CC1 ?
FGF22 binding: 0; Ecoli rRNA inh: 0

What do the screens show for `CC1CC(C)CN(CC(=O)c2cccs2)C1` (stereo unspecified)?
ADAM17 inh: -4; KLK7 zymogen act: 0; ADAM10 inh: 4; FGF22 binding: 0; Ecoli rRNA inh: 17

What do the screens show for `Cc1ccc(S(=O)(=O)Nc2ccc3c(c2)C(=O)N([C@@H](C)CO)C[C@@H](C)[C@@H](CN(C)C(=O)c2ccccc2)OCCCC[C@H](C)O3)cc1`?
Ecoli rRNA inh: 0

Results for Cc1cc(=O)n(C)c(=O)n1CCCCOc1cccc([N+](=O)[O-])c1 ?
ADAM17 inh: -2; KLK7 zymogen act: 0; ADAM10 inh: -6; FGF22 binding: 44*

Results for O=C(COC(=O)Cc1ccc(Br)cc1)NC1CCCC1 ?
ADAM17 inh: 0; KLK7 zymogen act: 1; ADAM10 inh: 4; FGF22 binding: 43*; Ecoli rRNA inh: -5

What do the screens show for `Cc1cc(=O)[nH]c(/N=C(\N)Nc2ccc3c(c2)OCCO3)n1`?
ADAM17 inh: 0; KLK7 zymogen act: -1; ADAM10 inh: 3; FGF22 binding: 44*; Ecoli rRNA inh: 13

Results for N#CCCN1CCN(C2=NC(=O)/C(=C\c3cccs3)S2)CC1 ?
ADAM17 inh: 1; KLK7 zymogen act: 0; ADAM10 inh: -3; FGF22 binding: 44*; Ecoli rRNA inh: 10

Results for C[C@H](CO)N1C[C@H](C)[C@H](CN(C)S(=O)(=O)c2cccc(F)c2)Oc2ncccc2C1=O ?
FGF22 binding: 1; Ecoli rRNA inh: 5

Results for COc1ccc(CCN(C)C(=O)c2oc3ccccc3c2C)cc1OC ?
ADAM17 inh: -3; KLK7 zymogen act: 0; ADAM10 inh: -3; FGF22 binding: 0; Ecoli rRNA inh: -6

Results for Cc1cc2ccccn2c1C(=O)Nc1cccc(Cl)c1 ?
ADAM17 inh: -43; KLK7 zymogen act: -5; ADAM10 inh: -123; FGF22 binding: 0; Ecoli rRNA inh: -33*

What do the screens show for `O=C(NCC(c1ccco1)N1CCCC1)c1ccc(S(=O)(=O)Nc2ccc(F)cc2)cc1` (stereo unspecified)?
ADAM17 inh: 1; KLK7 zymogen act: 0; ADAM10 inh: -3; FGF22 binding: 0; Ecoli rRNA inh: 9

What do the screens show for `O=C(Nc1ccc2c(c1)[C@@H]1C[C@H](CC(=O)N3CCc4ccccc4C3)O[C@H](CO)[C@@H]1O2)c1cccnc1`?
FGF22 binding: 0; Ecoli rRNA inh: -2

What do the screens show for `C[C@@H]1CN([C@@H](C)CO)C(=O)c2cc(NC(=O)Nc3ccccc3)ccc2O[C@@H](C)CCCCO[C@@H]1CN(C)C(=O)CCCN(C)C`?
FGF22 binding: -1; Ecoli rRNA inh: 1

How did O=C(NC(=S)NNC(=O)c1ccccc1F)c1cccnc1 do in these assays?
ADAM17 inh: -3; KLK7 zymogen act: -1; ADAM10 inh: 4; FGF22 binding: 0; Ecoli rRNA inh: -19*

What do the screens show for `CCCNC(=O)c1cc(C2CCCN(S(=O)(=O)c3cccc4cccnc34)C2)on1` (stereo unspecified)?
ADAM17 inh: -1; KLK7 zymogen act: 0; ADAM10 inh: -3; FGF22 binding: 0; Ecoli rRNA inh: -15*

Results for Cn1nnnc1SCC(=O)Nc1ncc(Cl)cc1Cl ?
ADAM17 inh: 2; KLK7 zymogen act: 0; ADAM10 inh: -2; FGF22 binding: 0; Ecoli rRNA inh: 2

What do the screens show for `COc1cc(C(=O)NNC(=S)NC(=O)/C=C/c2ccccc2)cc(OC)c1OC`?
ADAM17 inh: 2; KLK7 zymogen act: 0; ADAM10 inh: 9; FGF22 binding: 0; Ecoli rRNA inh: -15*

Results for CSc1ccccc1C(=O)N1CCN(c2cccc(Cl)c2)CC1 ?
ADAM17 inh: 1; KLK7 zymogen act: 0; ADAM10 inh: 2; FGF22 binding: 43*; Ecoli rRNA inh: -54

What do the screens show for `CC(C)NC(=O)N(C)C[C@H]1Oc2ncc(C#CC3CCCC3)cc2C(=O)N([C@@H](C)CO)C[C@H]1C`?
FGF22 binding: 0; Ecoli rRNA inh: 2

How did CC(=O)N1CC(C)Sc2ccc(S(=O)(=O)NCc3ccc(F)cc3)cc21 (stereo unspecified) do in these assays?
ADAM17 inh: 2; KLK7 zymogen act: 0; ADAM10 inh: -2; FGF22 binding: 0; Ecoli rRNA inh: -26*

What do the screens show for `Cc1ccc(-c2ccc3c(c2)O[C@H](CN(C)Cc2cccnc2)[C@@H](C)CN([C@@H](C)CO)S3(=O)=O)cc1`?
FGF22 binding: 0; Ecoli rRNA inh: -17

What do the screens show for `N#C[C@H]1[C@@H](c2ccc(C3=CCCCC3)cc2)[C@H](CO)N1C(=O)NC1CCCCC1`?
FGF22 binding: 0; Ecoli rRNA inh: -14

What do the screens show for `O=C(CNC(=S)N(Cc1ccccc1)Cc1ccccc1F)NCc1ccc(Cl)cc1`?
ADAM17 inh: 5; KLK7 zymogen act: 0; ADAM10 inh: 17; FGF22 binding: 1; Ecoli rRNA inh: -27*

Results for CO[C@H](CN(C)Cc1cc(F)ccc1F)[C@@H](C)CN(C(=O)Nc1ccc(F)cc1)[C@@H](C)CO ?
FGF22 binding: 0; Ecoli rRNA inh: -5

How did COc1ccc(CCNC(=O)c2cc(-c3cc(C)cc(C)c3O)n[nH]2)cc1OC do in these assays?
ADAM17 inh: 0; KLK7 zymogen act: 0; ADAM10 inh: 7; FGF22 binding: 1; Ecoli rRNA inh: -24

What do the screens show for `CC(=O)Cc1nsc(Nc2ccc(Cl)cc2)n1`?
ADAM17 inh: 3; KLK7 zymogen act: 1; ADAM10 inh: 0; FGF22 binding: 43*; Ecoli rRNA inh: -11

Results for Cc1ccc(S(=O)(=O)N[C@H]2CC[C@H](CCNC(=O)c3ccc4c(c3)OCO4)O[C@@H]2CO)cc1 ?
FGF22 binding: 0; Ecoli rRNA inh: -3

What do the screens show for `Cc1sc2ccccc2c1CNC[C@H]1O[C@@H](n2cnc(C(N)=O)n2)[C@H](O)[C@@H]1O`?
ADAM17 inh: 4; KLK7 zymogen act: 0; ADAM10 inh: 4; FGF22 binding: 44*; Ecoli rRNA inh: 13

What do the screens show for `O=C(CSc1nc(O)cc(=O)n1-c1ccccc1)Nc1ccc2c3c(cccc13)CC2`?
ADAM17 inh: 4; KLK7 zymogen act: -1; ADAM10 inh: -5; FGF22 binding: 43*; Ecoli rRNA inh: -1
